Experiment [1] can be described thus: qHTS assay to identify aromatase inhibitors - cell viability counter screen (AID 743084).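 Further: cells stimulated with testosterone during compound exposure; nearly all actives have a fitted effect of over 55% in size.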 A general note: qHTS replaces the single test concentration by a dilution series.
The target of experiment [2] is Aryl hydrocarbon receptor (Homo sapiens) (UniProt P35869). The experiment is described as follows: qHTS assay to identify small molecule that activate the aryl hydrocarbon receptor (AhR) signaling pathway (AID 743085).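 Further: HG2L7.5c1 human HepG2 liver cells with stably integrated DRE-driven firefly reporter; series mostly up to about 70 µM; nearly all actives have a fitted effect of over 15% in size.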 The procedure, abridged: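 24 h compound exposure, 37C, HepG2-derived HG2L7.5c1 cells with DRE-responsive luciferase. Readouts: fluorescence viability, then luminescence at room temperature after 30 min.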

Experiment [3] concerns the target Peroxisome proliferator-activated receptor gamma (Homo sapiens) (UniProt P37231). The experiment is described as follows: qHTS assay to identify small molecule agonists of the peroxisome proliferator-activated receptor gamma (PPARg) signaling pathway (AID 743094; active means well fitted activation curve with a large enough effect in the signal ratio in the repeat runs, not every such curve was filed as active; the % refers to the signal ratio). A digest of the protocol:
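Compounds dissolved in DMSO were added to PPARg UAS-bla HEK293H cells for 17 h at 37C, and reporter expression was quantified by fluorescence intensity after 1 h with LiveBLAzer B/G FRET substrate.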

For experiment [4] the target is unchanged. Description: qHTS assay to identify small molecule antagonists of the peroxisome proliferator-activated receptor gamma (PPARg) signaling pathway (AID 743191; calls by dose curve; further: series mostly up to about 63 µM; nearly all actives have a fitted effect of over 30% in size). A digest of the protocol: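 Beta-lactamase reporter under UAS control in HEK293H PPARg-bla cells; compound treatment 17 h at 37C. Read-out: fluorescence intensity after 1 h room-temperature incubation with LiveBLAzer B/G FRET substrate.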

Experiment [5] can be described thus: qHTS assay to identify small molecule antagonists of the peroxisome proliferator-activated receptor gamma (PPARg) signaling pathway - cell viability counter screen (AID 743194). Further: nearly all actives have a fitted effect of over 55% in size. The procedure, abridged: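 Viability was measured as CellTiter-Glo luminescence in GeneBLAzer PPARg UAS-bla HEK293H cells. These cells had been exposed 17 h at 37 C to compounds together with rosiglitazone at 50 nM final, with the beta-lactamase readout taken in the same wells.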

Experiment [6] can be described thus: qHTS assay for small molecule agonists of the antioxidant response element (ARE) signaling pathway - cell viability counter screen (AID 743203; calls by dose curve; further: nearly all actives have a fitted effect of over 55% in size). The procedure, abridged: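 Following 16 hrs of compound treatment at 37C, HepG2 cells with an ARE-controlled beta-lactamase gene were lysed with CellTiter-Glo. Luminescence was read after 30 min at room temperature.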

A short description of experiment [7]: qHTS assay for small molecule activators of the heat shock response signaling pathway - cell viability counter screen (AID 743209). Further: nearly all actives have a fitted effect of over 50% in size. A digest of the protocol: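 Readout: CellTiter-Glo luminescence, 30 min at room temperature. System: HSE-bla HeLa cells, 1500/well, plated overnight. Treatment: compounds in DMSO, 5 h at 37 C.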
The nature of experiment [8]: qHTS assay to identify small molecule that activate the aryl hydrocarbon receptor (AhR) signaling pathway - cell viability counter screen (AID 743086).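 Further: HepG2 liver cells carrying the AhR DRE luciferase reporter; series mostly up to about 70 µM; nearly all actives have a fitted effect of over 45% in size.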 The procedure, abridged:
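Cytotoxicity counter screen: CellTiter-Fluor signal (30 min, 37 C) in 4000 HepG2 cells/well carrying the DRE-luciferase reporter, following 24 h compound exposure at 37 C.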

The nature of experiment [9]: qHTS assay for small molecule activators of the heat shock response signaling pathway (AID 743210; active means well fitted activation curve with a large enough effect in the signal ratio in the repeat runs, with a control signal flat, not every such curve was filed as active; the % refers to the signal ratio;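 further: HeLa cells with beta-lactamase reporter driven by heat shock elements; series mostly up to about 63 µM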). A digest of the protocol:
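HeLa HSE-bla cells, overnight plating; cpd in DMSO 5 h, 37 C; LiveBLAzer B/G FRET substrate 2.5 h RT; fluorescence intensity read.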

Experiment [10] can be described thus: qHTS assay for small molecule agonists of the antioxidant response element (ARE) signaling pathway (AID 743202; active means well fitted activation curve with a large enough effect in the signal ratio in the repeat runs, not every such curve was filed as active; the % refers to the signal ratio; further: potency means the concentration at half of the fitted maximal effect). A digest of the protocol:
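Quantitative high-throughput format in HepG2 cells bearing an integrated ARE-beta-lactamase reporter. Compound exposure lasted 16 h at 37 C, and fluorescence was read 2 h after adding LiveBLAzer B/G substrate at room temperature.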

Inconclusive results are not listed. Active and inactive are the calls of the source. Unless noted, the call rests on the fitted dose curve; in most records, active means well fitted curve in the direction sought with a large enough effect in the repeat runs; inconclusive means weak or mixed curves; inactive means no such curve, though single readings can be large; an effect the other way counts as inactive or inconclusive.

Peroxisome proliferator-activated receptor gamma (Homo sapiens), sequence (P37231 whole entry, looked up): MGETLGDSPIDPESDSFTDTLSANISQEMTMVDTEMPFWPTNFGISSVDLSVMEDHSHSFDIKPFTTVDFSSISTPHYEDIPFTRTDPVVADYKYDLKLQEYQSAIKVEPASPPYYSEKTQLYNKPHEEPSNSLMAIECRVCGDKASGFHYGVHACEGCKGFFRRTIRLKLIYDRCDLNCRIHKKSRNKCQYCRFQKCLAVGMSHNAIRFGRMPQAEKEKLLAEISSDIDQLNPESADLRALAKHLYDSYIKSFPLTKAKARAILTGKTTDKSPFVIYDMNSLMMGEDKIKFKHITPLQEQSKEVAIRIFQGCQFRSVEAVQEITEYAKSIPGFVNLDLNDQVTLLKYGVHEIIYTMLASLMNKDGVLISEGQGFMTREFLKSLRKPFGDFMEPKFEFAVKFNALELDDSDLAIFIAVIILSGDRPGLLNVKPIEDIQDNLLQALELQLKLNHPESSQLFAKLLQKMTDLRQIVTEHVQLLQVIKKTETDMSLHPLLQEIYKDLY
Aryl hydrocarbon receptor (Homo sapiens), sequence (P35869 whole entry, looked up): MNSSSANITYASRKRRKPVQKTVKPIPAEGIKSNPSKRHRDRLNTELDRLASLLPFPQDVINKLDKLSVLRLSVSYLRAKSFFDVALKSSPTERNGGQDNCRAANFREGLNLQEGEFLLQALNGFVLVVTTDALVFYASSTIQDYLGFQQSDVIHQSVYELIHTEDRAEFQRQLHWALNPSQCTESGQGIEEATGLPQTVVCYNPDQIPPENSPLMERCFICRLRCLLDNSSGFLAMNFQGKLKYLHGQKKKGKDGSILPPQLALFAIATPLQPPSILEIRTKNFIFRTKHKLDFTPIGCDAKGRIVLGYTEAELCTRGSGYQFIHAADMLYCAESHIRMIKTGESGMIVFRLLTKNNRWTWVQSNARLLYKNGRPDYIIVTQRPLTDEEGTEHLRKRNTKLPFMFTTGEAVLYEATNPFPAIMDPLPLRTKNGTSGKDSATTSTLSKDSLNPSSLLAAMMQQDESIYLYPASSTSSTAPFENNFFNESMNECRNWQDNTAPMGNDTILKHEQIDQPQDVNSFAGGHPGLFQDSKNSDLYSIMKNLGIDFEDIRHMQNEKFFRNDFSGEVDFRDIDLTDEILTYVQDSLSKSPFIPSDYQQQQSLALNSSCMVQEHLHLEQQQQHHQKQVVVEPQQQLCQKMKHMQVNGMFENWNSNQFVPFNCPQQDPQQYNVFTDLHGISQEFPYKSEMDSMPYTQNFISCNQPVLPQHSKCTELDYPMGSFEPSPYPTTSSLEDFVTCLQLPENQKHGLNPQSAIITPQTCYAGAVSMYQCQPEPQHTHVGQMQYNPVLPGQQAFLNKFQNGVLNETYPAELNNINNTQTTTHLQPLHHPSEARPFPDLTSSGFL

Take `CC(=O)SCc1ccco1`: the Potency entry in experiment [1], in [2], in experiment [3], in [4], in experiment [5] and in experiment [6] was “inactive” in each case. Besides, the Potency result in experiment [7] was “inactive”.

In the case of `CCCCCCc1ccc(N)cc1`, the Potency entry in [1], in [2], in [8], in experiment [5] and in [7] was “inactive” throughout. The call in experiment [9] was inactive.

Take `N=C(N=C(N)N)N1CCOCC1`: the Potency result in [1], in experiment [2], in experiment [8], in [6] and in [7] was “inactive” throughout. The molecule was called inactive in experiment [9].

For `CCCCOC(=O)/C=C\C(=O)OCCCC`, the Potency result in [1], in experiment [2], in experiment [8], in experiment [5], in experiment [6] and in experiment [7] was “inactive” throughout.

`C[C@@H](C1=C(CCN(C)C)Cc2ccccc21)c1ccccn1`: the Potency result in experiment [1], in [2], in [8], in experiment [5], in experiment [6] and in [7] was “inactive” throughout. In addition, the molecule was called inactive in experiment [9].

Turning to `O=c1[nH]cnc2ccccc12`, the Potency result in experiment [1], in experiment [2], in experiment [3], in [4], in [5] and in [10] was “inactive” each time. Besides, the Potency result in [6] and in experiment [7] was “inactive” each time. In experiment [9], the call was inactive.

For the molecule `CNS(=O)(=O)Cc1ccc2[nH]cc(CCN(C)C)c2c1`, the Potency entry in experiment [1], in experiment [2], in [3], in experiment [4], in experiment [5] and in experiment [10] was “inactive” in each case. For the same molecule, the Potency result in [6] and in experiment [7] was “inactive” throughout. For the same molecule, the result in experiment [9] was inactive.

For the molecule `Cc1cc(CC(=O)O)c(C)n1-c1ccc(Cl)cc1`, the Potency result in [1], in experiment [2], in experiment [8], in [5], in experiment [6] and in experiment [7] was “inactive” in each case. Besides, the call in experiment [9] was inactive.

On to `Cc1nc2ccccc2n1Cc1ccc(Cl)cc1`, for which the Potency entry in experiment [1], in [2], in experiment [3], in [5] and in experiment [7] was “inactive” each time. Also, the molecule was called inactive in [9].

For `CCOC(=S)SSC(=S)OCC`, the Potency entry in [1], in experiment [2], in experiment [3], in [4], in experiment [5] and in experiment [10] was “inactive” throughout. The Potency result in experiment [6] and in experiment [7] was “inactive” in each case. Moreover, the molecule was called inactive in experiment [9].

Consider `CC(=O)[C@@]1(O)CC[C@H]2[C@@H]3C[C@H](C)C4=CC(=O)CC[C@]4(C)[C@H]3CC[C@@]21C`, for which the Potency result in experiment [1], in [2], in experiment [8], in experiment [5], in experiment [6] and in experiment [7] was “inactive” throughout. The call in experiment [9] was inactive.

With `CCOc1cc(OCC)c(C(=O)CCC(=O)O)cc1OCC`, the Potency entry in experiment [1], in experiment [2], in [8], in experiment [5], in [6] and in experiment [7] was “inactive” in each case. Also, the molecule was classed as inactive in [9].

Consider `CCCCCC/C=C/C=O`, for which the Potency result in experiment [1], in experiment [2], in experiment [3], in experiment [5], in experiment [10] and in experiment [6] was “inactive” throughout. In addition, the Potency entry in [7] is “inactive”.

Regarding `CC(C)c1ccccc1C(C)C`, the Potency entry in [1], in [2], in experiment [3], in experiment [4], in [5] and in experiment [10] was “inactive” in each case. Moreover, the Potency result in experiment [6] and in experiment [7] was “inactive” each time.

Consider `NC(=S)N/N=C/c1cccnc1`, for which the Potency result in experiment [1], in [2], in experiment [8], in [10], in experiment [6] and in experiment [7] was “inactive” each time. For the same molecule, the result in [9] was inactive.

For `CC(C)(C)c1cc(CO)cc(C(C)(C)C)c1O`, the Potency result in [1], in experiment [2], in experiment [3], in [4], in experiment [5] and in experiment [6] was “inactive” each time. The Potency result in experiment [7] is “inactive”. For the same molecule, the Potency in experiment [10] was 31.2 µM (active). Besides, the call in experiment [9] was inactive.

For the molecule `C#CCOC(=O)[C@@H](C)Oc1ccc(Oc2ncc(Cl)cc2F)cc1`, the Potency entry in [1], in [2], in experiment [8], in experiment [5], in experiment [6] and in [7] was “inactive” each time.

Regarding `Cc1ccc(C)o1`, the Potency result in [1], in experiment [2], in [3], in experiment [4], in experiment [5] and in experiment [10] was “inactive” each time. For the same molecule, the Potency entry in experiment [6] and in experiment [7] was “inactive” in each case. For the same molecule, the molecule was called inactive in experiment [9].

In the case of `CCCCCCOC(=O)CCC`, the Potency entry in experiment [1], in experiment [2], in experiment [3], in [5], in experiment [10] and in experiment [6] was “inactive” in each case. Besides, the Potency result in experiment [7] is “inactive”. Besides, the outcome in experiment [9] was inactive.

With `CN1CCC(=C2c3ccccc3CCc3sccc32)CC1`, the Potency entry in experiment [1], in experiment [2], in [3], in [4], in experiment [6] and in [7] was “inactive” throughout.

Consider `COC(=O)CSc1cc(N=c2sc(=O)n3n2CCCC3)c(F)cc1Cl`, for which the Potency result in [1], in experiment [2], in experiment [3], in [4], in [5] and in experiment [6] was “inactive” each time. In experiment [7], the Potency entry was “inactive”. Besides, in [9], the result was inactive.

In the case of `CCN(CC)CCNC(C(=O)OCCC(C)C)c1ccccc1` (configuration not stated), the Potency result in experiment [1], in experiment [2], in [3], in [4], in [5] and in experiment [10] was “inactive” throughout. Also, the Potency result in experiment [6] was “inactive”. The call in [9] was inactive.

Turning to `CC1=CCC(C(C)C)C=C1` (configuration not stated), the Potency entry in [1], in experiment [2], in experiment [8], in experiment [5], in [6] and in experiment [7] was “inactive” in each case. Also, in experiment [9], the outcome was inactive.

Turning to `CN(C)CCCOc1nn(Cc2ccccc2)c2ccccc12`, the Potency entry in experiment [1], in [2], in experiment [3], in [5], in experiment [6] and in experiment [7] was “inactive” each time. In addition, the outcome in [9] was inactive.

As for `CN(C)C/C=C(/c1ccc(Br)cc1)c1cccnc1`, the Potency result in experiment [1], in experiment [2], in experiment [3], in [4], in experiment [5] and in [10] was “inactive” throughout. Besides, the Potency entry in experiment [6] and in [7] was “inactive” throughout.

In the case of `Cc1ccc(O)c([C@H](CCN(C(C)C)C(C)C)c2ccccc2)c1`, the Potency entry in experiment [1], in [2], in experiment [3], in experiment [4], in [5] and in experiment [6] was “inactive” in each case. The Potency entry in experiment [7] was “inactive”. Besides, the molecule was called inactive in experiment [9].

Values taken from PubChem BioAssay (Tox21).
